Results on 6 compounds are retold here after PubChem BioAssay (NCI).

Some test systems named below: HCT-15 colon; HT29 colon; SNB-75 CNS; SNB-19 CNS; U251 CNS; PC-3 prostate; SK-MEL-5 melanoma; UACC-62 melanoma; LOX IMVI melanoma; SK-MEL-28 melanoma; SK-MEL-2 melanoma; EKVX NSCLC; SN12C renal; TK-10 renal; A498 renal; MOLT-4 leukemia.
What all share (assay): NCI-60 one-dose screen, 48 h (100 = growth as untreated, 0 = no growth, -100 = all killed)
The subject of a further assay is UO-31 renal. The following applies: 10 µM unless noted.
Another assay relates to ACHN renal. The following applies: 10 µM unless noted.
For a further assay, the system named is CAKI-1 renal. Particulars: 10 µM unless noted.
In a further assay the test system is CCRF-CEM leukemia. The following applies: 10 µM unless noted.

Molecules are shown by their SMILES. Values joined by “and” are separate entries in the source; they are usually repeats but may differ in a detail not shown here. Equal values may be shown once. Compounds without any hit were thinned out: in the full panel of roughly 83,000, 20% have a hit.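 Step 1: grow cells in 96-well plates. Step 2: add test compound at a single concentration. Step 3: incubate 48 h. Step 4: record percent growth.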 Values without a mark were called inactive. Active and inactive are the calls of the source. Rule for the calls: active = growth percent below 10; inactive = the rest.

On to `O=C1OCC2=C1C(c1cccc(C(F)(F)F)c1)c1cc3c(cc1N2CCO)CCC3` (centres undefined), for which the growth was 6.24% (active) with HCT-15 colon (10 µM unless noted); 1.24% (active) in the assay on HT29 colon (10 µM unless noted); 46% with SNB-75 CNS (10 µM unless noted); 23% in the assay on SNB-19 CNS (10 µM unless noted); 12.4% with U251 CNS (10 µM unless noted); 21.7% in the assay on PC-3 prostate (10 µM unless noted). Further, the growth with SK-MEL-5 melanoma (10 µM unless noted) is 0.201% (active); in the assay with UACC-62 melanoma (10 µM unless noted), 41.7%; in the assay with LOX IMVI melanoma (10 µM unless noted), 16.5%; in the assay with SK-MEL-28 melanoma (10 µM unless noted), 52.8%; in the assay with SK-MEL-2 melanoma (10 µM unless noted), 9.34% (active); with EKVX NSCLC (10 µM unless noted), 40.7%. Moreover, the growth in the assay with SN12C renal (10 µM unless noted) is 24.9%; in the assay on UO-31 renal it was 35.5%; with TK-10 renal (10 µM unless noted), 53.9%; in the assay with ACHN renal, 23.4%; in the assay with CAKI-1 renal, 26.9%; in the assay on A498 renal (10 µM unless noted) it was 1.23% (active). For the same compound, in the assay with CCRF-CEM leukemia, the growth is 6.63% (active).

Turning to `C=C1C(=O)O[C@H]2[C@H]1CC/C(COC(=O)NCc1ccc(Cn3c(=O)sn(CCCI)c3=O)cc1)=C\CC[C@@]1(C)O[C@@H]21`, the growth with HCT-15 colon (10 µM unless noted) is 26.9%; with HT29 colon (10 µM unless noted) it was -46.1% (active); in the assay with SNB-75 CNS (10 µM unless noted), 71.7%; with SNB-19 CNS (10 µM unless noted), 96.2%; with U251 CNS (10 µM unless noted), 50.9%; in the assay with PC-3 prostate (10 µM unless noted), 49.2%. Also, the growth is 91.9% with SK-MEL-5 melanoma (10 µM unless noted); 15.6% in the assay with UACC-62 melanoma (10 µM unless noted); -24.5% (active) with LOX IMVI melanoma (10 µM unless noted); 4.93% (active) in the assay on SK-MEL-28 melanoma (10 µM unless noted); 68.5% in the assay with SK-MEL-2 melanoma (10 µM unless noted); 91.7% with EKVX NSCLC (10 µM unless noted). Further, the growth with SN12C renal (10 µM unless noted) was 2.19% (active); in the assay on UO-31 renal it was -30.1% (active); in the assay with TK-10 renal (10 µM unless noted), 0.113% (active); with ACHN renal, 16.2%; with CAKI-1 renal, 33.7%; with A498 renal (10 µM unless noted) it was 105%. Besides, the growth in the assay on CCRF-CEM leukemia was -9.69% (active).

In the case of `COc1nc(=O)n(C2C=CC(=O)O2)cc1F` (centres undefined), the growth with HCT-15 colon (10 µM unless noted) was 58.5%; in the assay on HT29 colon (10 µM unless noted), 55.8%; in the assay on SNB-75 CNS (10 µM unless noted), 90.2%; in the assay on SNB-19 CNS (10 µM unless noted), 97.8%; with U251 CNS (10 µM unless noted), 103%; in the assay on PC-3 prostate (10 µM unless noted), 110%. In addition, the growth with SK-MEL-5 melanoma (10 µM unless noted) was 94.9%; with UACC-62 melanoma (10 µM unless noted), 59.7%; in the assay with LOX IMVI melanoma (10 µM unless noted) it was 64.9%; in the assay on SK-MEL-28 melanoma (10 µM unless noted), 96%; with SK-MEL-2 melanoma (10 µM unless noted), 106%; in the assay with EKVX NSCLC (10 µM unless noted) it was 78.4%. Moreover, the growth is 94.8% with SN12C renal (10 µM unless noted); 56.3% in the assay on UO-31 renal; 61.3% in the assay on TK-10 renal (10 µM unless noted); 31.7% in the assay on ACHN renal; 40.1% in the assay on CAKI-1 renal; 97.9% in the assay with A498 renal (10 µM unless noted). Further, in the assay on CCRF-CEM leukemia, the growth was 48.7%.

Take `CC(=O)/C=C/c1ccc(OCc2ccc(C(C)(C)C)cc2)cc1`: the growth is 64.7% with HCT-15 colon (10 µM); 22.2% in the assay with HCT-15 colon (100 µM); 42.4% with HT29 colon (10 µM); 8.01% (active) in the assay on HT29 colon (100 µM); 94.7% with SNB-75 CNS (10 µM); -11.6% (active) with SNB-75 CNS (100 µM). For the same compound, the growth with SNB-19 CNS (10 µM) is 98.5%; in the assay with SNB-19 CNS (100 µM) it was 28.5%; in the assay with U251 CNS (10 µM), 88.9%; in the assay on U251 CNS (100 µM) it was 37.7%; in the assay on PC-3 prostate (10 µM), 79.1%; in the assay on PC-3 prostate (100 µM) it was 14%. The growth with SK-MEL-5 melanoma (10 µM) was 50.3%; in the assay with SK-MEL-5 melanoma (100 µM), -6.85% (active); in the assay on UACC-62 melanoma (10 µM), 74.2%; in the assay on UACC-62 melanoma (100 µM) it was -3.4% (active); in the assay on LOX IMVI melanoma (10 µM), 62.3%; with LOX IMVI melanoma (100 µM) it was 32%. Moreover, the growth is 85.5% with SK-MEL-28 melanoma (10 µM); -1.32% (active) in the assay with SK-MEL-28 melanoma (100 µM); 91.5% in the assay with SK-MEL-2 melanoma (10 µM); -21.6% (active) with SK-MEL-2 melanoma (100 µM); 95.1% in the assay on EKVX NSCLC (10 µM); 24.8% with EKVX NSCLC (100 µM). For the same compound, the growth with SN12C renal (10 µM) was 80%; with SN12C renal (100 µM), 28.1%; in the assay with TK-10 renal (10 µM), 111%; in the assay with TK-10 renal (100 µM), 55.1%; in the assay on ACHN renal, 82.6%; in the assay on A498 renal (10 µM) it was 80.4%. Besides, the growth was -94.2% (active) in the assay on A498 renal (100 µM), 28% [100 µM] in the assay on CCRF-CEM leukemia, 68.3% with MOLT-4 leukemia (10 µM) and 13.1% in the assay on MOLT-4 leukemia (100 µM).

Take `COc1cc(C(=O)c2ccccc2C(=O)O)c(OC)c2c1CCCC2`: the growth in the assay with HCT-15 colon (10 µM unless noted) was 93.4% and 104%; in the assay with HT29 colon (10 µM unless noted), 105% and 98.2%; in the assay on SNB-75 CNS (10 µM unless noted) it was 94.1% and 87.4%; in the assay on SNB-19 CNS (10 µM unless noted), 94.6% and 102%; in the assay with U251 CNS (10 µM unless noted), 97% and 100%; in the assay with PC-3 prostate (10 µM unless noted) it was 93.3% and 103%. For the same compound, the growth in the assay with SK-MEL-5 melanoma (10 µM unless noted) is 96.6% and 97.5%; with UACC-62 melanoma (10 µM unless noted), 96.1% and 101%; in the assay with LOX IMVI melanoma (10 µM unless noted), 94.3% and 94.1%; with SK-MEL-28 melanoma (10 µM unless noted), 102% and 113%; in the assay with SK-MEL-2 melanoma (10 µM unless noted), 115%; in the assay on EKVX NSCLC (10 µM unless noted) it was 87.7%. The growth is 96.4% and 98.3% in the assay on SN12C renal (10 µM unless noted); 81.9% and 84.1% with UO-31 renal; 67.5% and 107% in the assay on TK-10 renal (10 µM unless noted); 102% and 103% in the assay on ACHN renal; 98.2% and 98.9% in the assay on CAKI-1 renal; 52.8% and 110% in the assay with A498 renal (10 µM unless noted). In addition, in the assay with CCRF-CEM leukemia, the growth was 113% and 90.4%.

As to `COc1ccc(/C(C)=C(\c2ccc(OCCN3CCOCC3)cc2)c2ccc(OC(=O)C3CCCCC3)cc2)cc1`, the growth with HCT-15 colon (10 µM unless noted) was 102%; in the assay on HT29 colon (10 µM unless noted), 102%; in the assay on SNB-75 CNS (10 µM unless noted) it was 110%; in the assay on SNB-19 CNS (10 µM unless noted), 107%; in the assay with U251 CNS (10 µM unless noted), 103%; in the assay on PC-3 prostate (10 µM unless noted) it was 104%. In addition, the growth is 110% in the assay with SK-MEL-5 melanoma (10 µM unless noted); 110% in the assay on UACC-62 melanoma (10 µM unless noted); 102% with LOX IMVI melanoma (10 µM unless noted); 106% in the assay on SK-MEL-28 melanoma (10 µM unless noted); 104% in the assay with SK-MEL-2 melanoma (10 µM unless noted); 107% in the assay with EKVX NSCLC (10 µM unless noted). The growth in the assay with SN12C renal (10 µM unless noted) is 113%; in the assay on UO-31 renal it was 101%; in the assay with TK-10 renal (10 µM unless noted), 104%; in the assay with ACHN renal it was 98%; with CAKI-1 renal, 101%; in the assay on A498 renal (10 µM unless noted), 110%. Moreover, in the assay on CCRF-CEM leukemia, the growth is 111%.
